From PubChem BioAssay (EPA / NIEHS)
Inconclusive results are not listed. Calls of active or inactive are those of the source. Rule for the calls, unless noted: active = hit-call score of the fitted dose curve at least 0.9, where 1 is the maximum; inactive = score below 0.9.

Key:
[1] = target: Oxysterols receptor LXR-alpha (Homo sapiens) (UniProt Q13133); experiment: ATG_LXRa_TRANS: Attagene TRANS-FACTORIAL HepG2 Assay for human Liver X Receptor alpha (LXRa) (AID 2282980; active = hit-call score of the fitted dose curve at least 0.9, where 1 is the maximum); conditions: HepG2 Attagene TRANS reporter, LXRa transactivation
Chain of Oxysterols receptor LXR-alpha (Homo sapiens) (Q13133 whole entry, looked up, the tested form may be a part): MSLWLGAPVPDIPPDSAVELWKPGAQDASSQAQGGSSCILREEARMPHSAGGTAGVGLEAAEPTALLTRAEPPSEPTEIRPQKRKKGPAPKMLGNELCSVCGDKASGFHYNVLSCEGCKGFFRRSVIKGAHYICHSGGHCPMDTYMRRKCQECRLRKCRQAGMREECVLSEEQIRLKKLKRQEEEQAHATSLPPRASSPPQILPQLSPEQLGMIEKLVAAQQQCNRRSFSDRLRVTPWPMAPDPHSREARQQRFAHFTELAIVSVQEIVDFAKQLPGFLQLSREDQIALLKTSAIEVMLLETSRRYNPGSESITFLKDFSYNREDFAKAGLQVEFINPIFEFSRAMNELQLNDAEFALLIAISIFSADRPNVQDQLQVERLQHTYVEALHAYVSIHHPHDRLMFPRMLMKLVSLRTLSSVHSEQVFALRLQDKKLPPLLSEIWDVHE
Method in brief: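 HepG2 cells were transiently transfected with multiplexed reporter units driven by chimeric LXRa–GAL4 fusion proteins, then dosed for 24 h. Reporter mRNA was quantified by RT-PCR, fluorescent labelling and capillary electrophoresis; gain of signal fitted against DMSO baseline.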

[2] = target: Oxysterols receptor LXR-beta (Homo sapiens) (UniProt P55055); experiment: ATG_LXRb_TRANS: Attagene TRANS-FACTORIAL HepG2 Assay for human Liver X Receptor beta (LXRb) (AID 2282981; active = hit-call score of the fitted dose curve at least 0.9, where 1 is the maximum); conditions: HepG2 Attagene TRANS GAL4-LXRb reporter, mRNA
Chain of Oxysterols receptor LXR-beta (Homo sapiens) (P55055 whole entry, looked up, the tested form may be a part): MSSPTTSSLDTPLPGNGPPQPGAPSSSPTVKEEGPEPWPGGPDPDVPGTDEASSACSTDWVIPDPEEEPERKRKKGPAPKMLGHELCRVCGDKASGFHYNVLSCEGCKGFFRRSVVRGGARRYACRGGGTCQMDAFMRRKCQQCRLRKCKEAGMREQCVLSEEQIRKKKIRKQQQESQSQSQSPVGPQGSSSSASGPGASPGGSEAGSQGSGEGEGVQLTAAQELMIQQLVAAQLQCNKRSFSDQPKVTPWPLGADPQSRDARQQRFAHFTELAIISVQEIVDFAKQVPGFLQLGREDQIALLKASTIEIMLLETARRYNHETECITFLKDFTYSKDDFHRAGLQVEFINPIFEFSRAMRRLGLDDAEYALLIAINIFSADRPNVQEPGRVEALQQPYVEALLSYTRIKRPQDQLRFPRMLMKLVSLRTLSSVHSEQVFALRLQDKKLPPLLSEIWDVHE
Method in brief: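 Measures induction of a Gal4-driven reporter transcript in HepG2 cells expressing an exogenous LXRb-Gal4 fusion. Cells are exposed to compound for 24 h before RNA isolation and RT-PCR with capillary electrophoresis detection.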

[3] = ATG_M_06_TRANS: Attagene TRANS-FACTORIAL HepG2 Assay for M06 Transcription Factor (Internal Marker) (AID 2282983; active = hit-call score of the fitted dose curve at least 0.9, where 1 is the maximum); conditions: HepG2 Attagene TRANS M06 internal marker reporter
Method in brief: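 In this multiplexed HepG2 system, compounds are incubated 24 h with cells carrying GAL4-UAS reporter units. Reporter RNA is amplified and resolved by capillary electrophoresis, and induction is scored against DMSO.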

[4] = ATG_M_32_TRANS: Attagene TRANS-FACTORIAL HepG2 Assay for M32 Transcription Factor (Internal Marker) (AID 2282984; active = hit-call score of the fitted dose curve at least 0.9, where 1 is the maximum;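 note: transcript level of a background control reporter unit measured by RT-PCR and capillary electrophoresis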); conditions: HepG2 Attagene TRANS M32 internal marker reporter
Method in brief: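 After 24 h dosing of transfected HepG2 cells, total RNA was reverse-transcribed, reporter sequences PCR-amplified, 6-FAM labelled by primer extension and HpaI-digested before capillary electrophoresis. Signal increase over DMSO was fitted.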

[5] = target: Nuclear receptor subfamily 4 group A member 2 (Homo sapiens) (UniProt P43354); experiment: ATG_NURR1_TRANS: Attagene TRANS-FACTORIAL HepG2 Assay for human Nuclear Receptor Related Protein 1 (NURR1) (AID 2282985; active = hit-call score of the fitted dose curve at least 0.9, where 1 is the maximum); conditions: HepG2 Attagene TRANS reporter, mRNA readout
Chain of Nuclear receptor subfamily 4 group A member 2 (Homo sapiens) (P43354 whole entry, looked up, the tested form may be a part): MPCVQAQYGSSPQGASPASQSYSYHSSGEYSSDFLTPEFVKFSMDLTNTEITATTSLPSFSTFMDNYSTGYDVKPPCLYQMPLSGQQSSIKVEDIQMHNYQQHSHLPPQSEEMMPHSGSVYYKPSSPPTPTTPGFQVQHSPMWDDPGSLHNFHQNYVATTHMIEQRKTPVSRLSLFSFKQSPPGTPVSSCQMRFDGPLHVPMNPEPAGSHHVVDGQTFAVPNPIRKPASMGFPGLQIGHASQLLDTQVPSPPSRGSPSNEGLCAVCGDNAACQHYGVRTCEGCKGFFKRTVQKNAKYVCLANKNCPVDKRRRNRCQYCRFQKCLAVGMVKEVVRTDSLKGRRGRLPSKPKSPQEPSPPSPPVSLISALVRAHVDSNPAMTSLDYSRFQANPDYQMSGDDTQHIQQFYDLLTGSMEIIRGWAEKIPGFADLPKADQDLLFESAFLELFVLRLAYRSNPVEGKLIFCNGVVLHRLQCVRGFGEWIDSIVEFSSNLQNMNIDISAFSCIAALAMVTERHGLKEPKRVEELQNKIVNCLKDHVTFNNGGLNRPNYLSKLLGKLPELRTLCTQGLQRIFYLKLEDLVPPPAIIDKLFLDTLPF
Method in brief: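 Chimeric NR-Gal4 fusion activity measured in HepG2 after 24 h treatment. Reporter transcripts detected by RT-PCR and capillary electrophoresis fluorescence; positive-direction curve fitting against DMSO.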

[6] = target: Transcriptional activator Myb (Homo sapiens) (UniProt P10242); experiment: ATG_Myb_CIS: Attagene CIS-FACTORIAL HepG2 Assay for human Myeloblastosis (Myb) Proto-Oncogene Transcription Factor (AID 2282986); conditions: HepG2 Attagene CIS-FACTORIAL Myb reporter transcription; actives raise or lower the signal
Chain of Transcriptional activator Myb (Homo sapiens) (P10242 whole entry, looked up): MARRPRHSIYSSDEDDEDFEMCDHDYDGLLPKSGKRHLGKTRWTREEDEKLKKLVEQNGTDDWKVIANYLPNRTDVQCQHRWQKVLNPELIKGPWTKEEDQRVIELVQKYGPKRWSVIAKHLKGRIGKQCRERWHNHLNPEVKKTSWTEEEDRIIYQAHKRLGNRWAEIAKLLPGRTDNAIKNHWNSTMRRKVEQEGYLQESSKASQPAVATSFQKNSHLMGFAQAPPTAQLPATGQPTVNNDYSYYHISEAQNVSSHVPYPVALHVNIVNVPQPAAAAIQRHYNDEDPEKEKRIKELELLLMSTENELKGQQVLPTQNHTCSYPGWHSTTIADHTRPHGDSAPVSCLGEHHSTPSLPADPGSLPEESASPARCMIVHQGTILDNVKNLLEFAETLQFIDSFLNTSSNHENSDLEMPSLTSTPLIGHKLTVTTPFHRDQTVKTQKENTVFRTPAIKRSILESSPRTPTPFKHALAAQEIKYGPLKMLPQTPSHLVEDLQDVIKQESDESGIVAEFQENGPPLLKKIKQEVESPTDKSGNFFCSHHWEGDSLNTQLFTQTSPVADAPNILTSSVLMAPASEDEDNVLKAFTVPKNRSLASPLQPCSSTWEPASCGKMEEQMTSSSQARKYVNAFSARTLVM
Method in brief: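 After 24 h of compound dosing, total RNA from transfected HepG2 cells is reverse-transcribed and the reporter sequences amplified, labeled and separated by capillary electrophoresis. Values come from bidirectional fitting against DMSO.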

[7] = target: Nuclear respiratory factor 1 (Homo sapiens) (UniProt Q16656); experiment: ATG_NRF1_CIS: Attagene CIS-FACTORIAL HepG2 Assay for human Nuclear Respiratory Factor 1 (NRF1) Orphan Gene (AID 2282987); conditions: HepG2 NRF1 cis-element reporter, Attagene multiplex; actives raise or lower the signal
Chain of Nuclear respiratory factor 1 (Homo sapiens) (Q16656 whole entry, looked up): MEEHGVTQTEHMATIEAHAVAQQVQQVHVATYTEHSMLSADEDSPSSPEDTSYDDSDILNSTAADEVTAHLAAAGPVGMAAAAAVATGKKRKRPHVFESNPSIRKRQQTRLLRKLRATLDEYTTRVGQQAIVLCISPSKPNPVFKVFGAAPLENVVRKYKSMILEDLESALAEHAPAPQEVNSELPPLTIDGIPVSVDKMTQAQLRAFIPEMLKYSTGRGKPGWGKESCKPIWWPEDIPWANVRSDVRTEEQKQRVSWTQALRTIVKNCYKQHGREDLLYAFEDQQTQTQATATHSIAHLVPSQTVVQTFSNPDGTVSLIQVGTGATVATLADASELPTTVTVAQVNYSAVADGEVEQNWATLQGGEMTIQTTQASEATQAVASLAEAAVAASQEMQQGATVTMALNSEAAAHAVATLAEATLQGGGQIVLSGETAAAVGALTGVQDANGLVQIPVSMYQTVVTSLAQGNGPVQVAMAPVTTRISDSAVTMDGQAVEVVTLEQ
Method in brief: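 Measured: fluorescent reporter-specific RT-PCR products from transfected HepG2 cells, separated by capillary electrophoresis. Exposure lasted 24 h. Analysis used bidirectional curve fitting with DMSO as negative control.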

[8] = ATG_NFI_CIS: Attagene CIS-FACTORIAL HepG2 Assay for human Nuclear Factor I (NFI) (AID 2282989); conditions: HepG2 cis-regulatory reporter, NFI response element transcription; actives raise or lower the signal
Method in brief: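 Transfected HepG2 liver cells, exposed 24 h, supplied total RNA for oligo(dT) reverse transcription and reporter-specific PCR. Labelled, HpaI-cut fragments were sized by capillary electrophoresis; DMSO set the baseline for bidirectional fitting.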

[9] = target: Myc proto-oncogene protein (Homo sapiens) (UniProt P01106); experiment: ATG_Myc_CIS: Attagene CIS-FACTORIAL HepG2 Assay for human Myelocytomatosis (Myc) Proto-Oncogene Transcription Factor (AID 2282990); conditions: HepG2, Attagene cis-reporter transcription factor activity; actives raise or lower the signal
Chain of Myc proto-oncogene protein (Homo sapiens) (P01106 whole entry, looked up): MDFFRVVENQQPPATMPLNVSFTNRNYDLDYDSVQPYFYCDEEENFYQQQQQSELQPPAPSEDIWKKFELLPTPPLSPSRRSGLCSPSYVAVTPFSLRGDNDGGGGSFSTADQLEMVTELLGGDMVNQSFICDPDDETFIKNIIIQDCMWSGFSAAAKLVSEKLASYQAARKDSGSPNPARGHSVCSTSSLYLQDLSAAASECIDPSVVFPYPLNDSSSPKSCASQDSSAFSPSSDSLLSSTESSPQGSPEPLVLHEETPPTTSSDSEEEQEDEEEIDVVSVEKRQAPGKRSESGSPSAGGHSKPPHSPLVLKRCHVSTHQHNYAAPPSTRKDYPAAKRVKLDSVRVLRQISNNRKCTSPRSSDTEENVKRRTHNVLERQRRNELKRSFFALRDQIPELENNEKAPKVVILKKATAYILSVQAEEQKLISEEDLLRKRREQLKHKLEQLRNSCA
Method in brief: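 Multiplexed cis-reporter transcription in HepG2 cells after 24 h chemical treatment. Reporter mRNA measured by RT-PCR and capillary electrophoresis fluorescence; activity fitted bidirectionally against DMSO control.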

[10] = ATG_NF_kB_CIS: Attagene CIS-FACTORIAL HepG2 Assay for human Nuclear Factor Kappa B (NF-kB) (AID 2282991); conditions: HepG2 Attagene cis-factorial NF-kB reporter mRNA; actives raise or lower the signal
Method in brief: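 Fluorescence of labelled RT-PCR products separated by capillary electrophoresis gives reporter mRNA levels from transfected HepG2 cells exposed 24 h; values are fitted in both directions relative to DMSO.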

[11] = ATG_NRF2_ARE_CIS: Attagene CIS-FACTORIAL HepG2 Assay for human Nuclear Factor Erythroid 2 Related Factor 2 (NFR2) response to Antioxidant Response Elements (ARE) (AID 2282992); conditions: HepG2 Attagene ARE/NRF2 reporter, transcription factor activity; actives raise or lower the signal
Method in brief: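 Endogenous transcription factor activity read out as reporter transcript levels (RT-PCR plus capillary electrophoresis, fluorescence) in transiently transfected HepG2 cells. Measured at 24 h after dosing; gain or loss of signal fitted versus DMSO.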

[12] = ATG_Oct_MLP_CIS: Attagene CIS-FACTORIAL HepG2 Assay for human Octamer-Binding Transcription Factor (Oct) (AID 2282993); conditions: HepG2 Attagene cis-factorial Oct reporter, mRNA; actives raise or lower the signal
Method in brief: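 Using HepG2 cells bearing transfected cis-reporter constructs, mRNA induction was read after 24 h by fluorescent RT-PCR and capillary electrophoresis, with DMSO defining baseline for gain- or loss-of-signal fits.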

[13] = target: Cellular tumor antigen p53 (Homo sapiens) (UniProt P04637); experiment: ATG_p53_CIS: Attagene CIS-FACTORIAL HepG2 Assay for human p53 Transcription Factor (AID 2282994); conditions: HepG2 p53 cis-element reporter, Attagene mRNA; actives raise or lower the signal
Chain of Cellular tumor antigen p53 (Homo sapiens) (P04637 whole entry, looked up): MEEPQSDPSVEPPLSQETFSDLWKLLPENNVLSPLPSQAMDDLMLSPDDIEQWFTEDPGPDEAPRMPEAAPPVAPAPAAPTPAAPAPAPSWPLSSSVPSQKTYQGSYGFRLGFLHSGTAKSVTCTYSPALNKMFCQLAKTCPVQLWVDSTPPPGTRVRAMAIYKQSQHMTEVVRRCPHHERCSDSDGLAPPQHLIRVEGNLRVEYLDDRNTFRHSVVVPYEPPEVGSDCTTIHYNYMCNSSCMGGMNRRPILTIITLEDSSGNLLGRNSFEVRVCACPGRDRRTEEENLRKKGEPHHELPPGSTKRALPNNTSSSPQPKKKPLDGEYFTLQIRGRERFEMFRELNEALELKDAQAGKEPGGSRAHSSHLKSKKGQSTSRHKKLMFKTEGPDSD
Method in brief: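 Endogenous p53 activity read in transiently transfected HepG2 from a cis-element-driven reporter transcript after 24 h exposure. RNA reverse-transcribed, PCR-amplified, fluorescently labelled and sized by capillary electrophoresis; gain or loss fitted against DMSO baseline.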

[14] = BSK_3C_TissueFactor: BioMAP Diversity Plus: 3C Assay for Tissue Factor Biomarker Activity (AID 2282997); conditions: BioMAP 3C HUVEC, tissue factor biomarker readout; actives raise or lower the signal
Method in brief: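 Readout: Tissue Factor ELISA. Cells: human primary umbilical vein endothelium. Time: 24 h after dosing. Analysis: bidirectional fit, DMSO baseline.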

[15] = BSK_3C_uPAR: BioMAP Diversity Plus: 3C Assay for Urokinase-type plasminogen activator receptor (uPAR) Biomarker Activity (AID 2282998); conditions: BioMAP 3C HUVEC, uPAR biomarker ELISA; actives raise or lower the signal
Method in brief: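 In this endothelial cell-based assay, human umbilical vein primary cells were treated with chemicals and harvested at 24 h. uPAR was quantified using ELISA, with gains or losses fitted relative to DMSO controls.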

[16] = target: Hepatocyte nuclear factor 4-alpha (Homo sapiens) (UniProt P41235); experiment: ATG_HNF4a_TRANS: Attagene TRANS-FACTORIAL HepG2 Assay for human Hepatocyte Nuclear Factor 4 alpha (HNF4a) (AID 2282982; active = hit-call score of the fitted dose curve at least 0.9, where 1 is the maximum); conditions: HepG2 HNF4a transactivation reporter, mRNA readout
Chain of Hepatocyte nuclear factor 4-alpha (Homo sapiens) (P41235 whole entry, looked up, the tested form may be a part): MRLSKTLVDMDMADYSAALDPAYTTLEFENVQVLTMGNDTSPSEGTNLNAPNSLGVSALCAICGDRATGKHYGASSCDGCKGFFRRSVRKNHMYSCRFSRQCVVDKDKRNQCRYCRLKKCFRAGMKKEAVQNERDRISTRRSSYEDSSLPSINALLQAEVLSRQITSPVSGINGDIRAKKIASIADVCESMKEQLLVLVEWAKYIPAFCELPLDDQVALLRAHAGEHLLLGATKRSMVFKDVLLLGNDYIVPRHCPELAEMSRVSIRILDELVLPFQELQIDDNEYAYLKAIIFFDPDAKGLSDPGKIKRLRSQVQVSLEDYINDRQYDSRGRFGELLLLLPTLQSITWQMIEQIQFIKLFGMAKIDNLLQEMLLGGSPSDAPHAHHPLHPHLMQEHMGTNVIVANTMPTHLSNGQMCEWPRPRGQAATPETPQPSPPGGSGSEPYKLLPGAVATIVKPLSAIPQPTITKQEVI
Method in brief: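 In this trans-factorial format, a chimeric HNF4a-GAL4 fusion drives a GAL4-UAS reporter in transfected HepG2 liver cells. After 24 h treatment, reporter mRNA induction is measured by RT-PCR with capillary electrophoresis, relative to DMSO.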

[17] = target: Bile acid receptor (Homo sapiens) (UniProt Q96RI1); experiment: ATG_FXR_TRANS: Attagene TRANS-FACTORIAL HepG2 Assay for Farnesoid X Receptor (FXR) (AID 2282979; active = hit-call score of the fitted dose curve at least 0.9, where 1 is the maximum;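 note: hits raise reporter mRNA above DMSO so AC50 marks FXR activation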); conditions: HepG2 Attagene TRANS FXR-GAL4 reporter transcription
Chain of Bile acid receptor (Homo sapiens) (Q96RI1 whole entry, looked up, the tested form may be a part): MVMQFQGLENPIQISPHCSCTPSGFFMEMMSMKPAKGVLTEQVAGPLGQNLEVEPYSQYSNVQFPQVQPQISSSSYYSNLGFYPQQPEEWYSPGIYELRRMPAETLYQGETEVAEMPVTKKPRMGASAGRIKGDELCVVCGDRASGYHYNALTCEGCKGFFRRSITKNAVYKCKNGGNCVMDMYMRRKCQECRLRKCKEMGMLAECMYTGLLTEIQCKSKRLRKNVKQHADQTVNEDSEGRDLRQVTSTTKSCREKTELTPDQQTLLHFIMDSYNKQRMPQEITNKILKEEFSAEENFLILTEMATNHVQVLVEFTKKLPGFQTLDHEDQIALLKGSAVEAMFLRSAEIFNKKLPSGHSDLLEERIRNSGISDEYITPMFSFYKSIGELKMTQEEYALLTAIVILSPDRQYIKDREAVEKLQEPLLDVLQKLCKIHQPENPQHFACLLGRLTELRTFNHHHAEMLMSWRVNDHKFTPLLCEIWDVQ
Method in brief: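 HepG2 cells transiently transfected with reporter constructs in which a chimeric FXR-GAL4 protein drives a GAL4-UAS reporter; 24 h compound exposure. Reporter mRNA measured by RT-PCR, FAM labelling, HpaI digestion and capillary electrophoresis; gain-of-signal versus DMSO.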

| SMILES | outcome [1] | outcome [2] | outcome [3] | outcome [4] | outcome [5] | outcome [6] | outcome [7] | outcome [8] | outcome [9] | outcome [10] | AC50 [11] | AC50 [12] | outcome [13] | outcome [14] | outcome [15] | outcome [16] | outcome [12] | AC50 [7] | outcome [17] |
| --- | --- | --- | --- | --- | --- | --- | --- | --- | --- | --- | --- | --- | --- | --- | --- | --- | --- | --- | --- |
| C#CC(C)(C)NC(=O)c1cc(Cl)cc(Cl)c1 | inactive | inactive | inactive | inactive | inactive | inactive | inactive | inactive | inactive | inactive | 22 µM (active) | 30.6 µM (active) | inactive | inactive | inactive | – | – | – | – |
| CC(C)[C@H](C(=O)O[C@H](C#N)c1cccc(Oc2ccccc2)c1)c1ccc(Cl)cc1 | – | – | – | – | – | – | inactive | inactive | inactive | inactive | 0.938 µM (active) | – | inactive | inactive | inactive | inactive | inactive | – | – |
| C[Si](Cn1cncn1)(c1ccc(F)cc1)c1ccc(F)cc1 | inactive | inactive | inactive | inactive | inactive | inactive | – | inactive | inactive | – | 11.8 µM (active) | 39.1 µM (active) | inactive | inactive | inactive | inactive | – | 73.7 µM (active) | – |
| CCCSP(=O)(OCC)Oc1ccc(Br)cc1Cl (stereo unspecified) | inactive | inactive | inactive | inactive | inactive | inactive | inactive | inactive | inactive | inactive | 2.73 µM (active) | 2.03 µM (active) | inactive | inactive | inactive | – | – | – | inactive |
